Tests used:
Test in all cases: PBM binding z-score (relative to random genomic background probes); higher = stronger binding; sequences stand for … in GC…GCGATTGACAGCGTAGAATGAAGG
[1] = system: RARb homodimer (NR concentration 270 nM)
Summary of the method: (§1)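 Binding buffer was PBS pH 7.4 with 2% milk, 0.02% Triton X-100, 1 mM DTT, 0.2 mg/mL BSA and 0.4 mg/ml salmon testes DNA. In it, ligand-free nuclear receptor dimers were incubated 1 h on custom Agilent 4×180K protein-binding microarrays carrying double-stranded probes. Antibodies against each partner (one per run) detected binding, and z-scores were calculated against random background probes after regression normalization of scanned fluorescence.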

[2] = system: RARg:RXRa (NR concentration 270 nM, RXRa partner concentration 90 nM)
Summary of the method: as §1

[3] = system: RARg homodimer (NR concentration 270 nM)
Summary of the method: as §1

[4] = system: RXRa DBDmut IVT, anti-RXR (DBD mutation: RXRa K156A/R161A, NR concentration 90 nM)
Summary of the method: as §1

[5] = system: RXRa homodimer (NR concentration 180 nM)
Summary of the method: as §1

[6] = system: THRa:RXRa (NR concentration 90 nM, RXRa partner concentration 90 nM)
Summary of the method: as §1

[7] = system: THRa homodimer (NR concentration 90 nM)
Summary of the method: as §1

[8] = system: VDR homodimer (NR concentration 270 nM)
Summary of the method: as §1

Sequence	PBM binding z-score [1]	PBM binding z-score [2]	PBM binding z-score [3]	PBM binding z-score [4]	PBM binding z-score [5]	PBM binding z-score [6]	PBM binding z-score [7]	PBM binding z-score [8]
CAAACTAGGGCACGAAAGGTCAAAGTCGAATGAC	5.2	6.2	5.83	1.44	6.29	4.84	0.977	1.87
TCATATAGGTAATACAGGTGAAAGTAGGCATCTA	0.649	0.714	0.742	1.81	1.2	1.05	0.429	0.305
CCTACTGTGCCACGAAAGGTCATTGATTCAGTGA	4.67	4.41	3.73	1.43	4.76	3.46	1.67	2.34
ACCTCTAGGTAAAGATAGTTCAGTGAATGCAAAT	0.723	0.4	0.505	0.0276	0.0359	0.533	-0.346	0.268
TCATCTAGGTAAAGGTGAAAGTCGAACGATATGA	1.65	1.58	1.28	0.923	2.08	1.75	0.0366	0.215
GCGACTGAGGCATCAGCAGGTTACCATAACTTAA	-0.000366	-0.216	-0.35	-0.168	-0.0735	0.371	-0.148	-0.64
CGTCAAAGTTCAACTAAGGTAACCTAAAGCACGC	4.36	6.08	6.64	4.81	4.92	5.31	2.1	4.48
CCAGACAGGTGAAAGCTAACTCAGTCTGGTACGC	-0.273	0.135	0.254	-0.328	0.326	-0.0859	-0.832	-0.146
ATCTCTAGGTAAAGATAGTCCAGTGAATGCAAAT	-0.17	0.22	0.658	0.0705	0.108	0.341	0.315	0.0378
TCGTGTAGGTTACCAATGGGGCATTCAGCTTTCT	1.15	1.46	0.613	0.901	0.634	0.276	0.371	-0.0857
TTACAAAGGTGAAGGTCGTTGATCCCTCTGTAGA	2.91	3.09	2.66	0.165	3.13	2.1	0.228	1.08
ATCGAAAGGTCGAGGTGAGTATGGAGAAAGGGAA	2.76	4.21	4.51	0.698	4.17	2.84	0.743	0.435
TCTCGGAGGACCCGAAGGTCAGAGCTTTCCAGAG	2.83	2.16	1.76	-0.207	1.82	1.62	-0.184	-0.145
TCTTGTAGATCAGCCGGTTAAGAAAGCTGGCCAA	-0.307	-0.542	-0.822	0.73	-0.222	-0.482	-0.883	-0.659
CCATACGGGTCAAGGTTATAGCACGGGTGGTACG	3.43	4.7	4.33	0.452	4.65	2.85	0.691	1.15
GCTCGGAGGACAAGCTCAGAGCTTTGTCCGTAGA	-0.256	-0.416	0.0982	-0.613	-1.03	0.34	-0.504	-0.467
AGAACGAGGGCAATGAGTTGATAGCCCGGGTGGC	0.793	0.874	1.57	1.84	0.855	0.913	-0.362	2.96
CAAACTAGGTCACCGGAAGGTCAAAGACCGCATG	5.49	8.28	7.5	1.49	6.27	4.46	2.95	2.59
AGTCTAAGTTCATCTAGGTAACGTAAGATATGCT	2.48	3.58	4.02	4.94	2.6	2.9	0.767	5.9
TCTCGGAGGACACGACAGGTCAGAGCTCGACATC	2.87	2.35	3.16	0.685	1.41	2.96	1.04	0.677
ATCTCTATGTAAAGTTCAGTGAAAGATCGATAGA	2.23	2.06	2.29	1.3	1.08	0.757	-0.304	2.03
GCAGACAGGTGAAACGCAGGGAACTCAGGGTGGC	-0.128	0.193	0.108	-1.09	0.587	0.258	-0.443	-0.619
ACTAGCAGGCAAAGTTTGGGTCACTCAAACAAAG	1.61	0.87	0.559	-0.386	0.711	2.14	0.949	0.233
GCTCGGAGTACAAGGTCAGAGCTTTGTCCGTAGA	2.65	2.42	2.48	1.1	2.11	2.63	1.23	0.858
AGTCAAAGATCATCTAGGTAACGTAAGATATGCT	-0.47	0.163	0.343	-0.336	0.746	1.07	-0.24	-0.621
CCAACTGGGCCACGAAAGGTCATTGATTCAGTGA	4.65	4.7	4.65	0.781	5.13	3.69	0.917	2.32

Sequence	PBM binding z-score [1]	PBM binding z-score [2]	PBM binding z-score [3]	PBM binding z-score [4]	PBM binding z-score [5]	PBM binding z-score [6]	PBM binding z-score [7]	PBM binding z-score [8]
ATCTCTAGGTAAGAGTCAGTTCAGTGAAGAACGC	0.813	0.338	0.332	0.262	0.0582	0.853	0.649	0.916
TCTGCTAGGTCCACGATGGTCAGCTAATCTGCTA	-0.207	-0.213	-0.0544	0.651	-0.333	-0.32	-0.873	-0.326
ATATGTAGGTTATCGGCTCATTCAGTTTGCGCAT	0.158	0.446	0.752	0.79	0.927	0.266	0.293	0.816
ACTAGCAGGCCAAGTTCGGGTCACTCAAACAAAG	2.96	3.14	2.14	0.623	1.81	3.55	2.61	2.1
CCTTACGGGTCACTGACACGTTATAGCATTTGGA	2.9	4.76	4.47	2.05	4.94	2.5	0.436	0.844
TCTTGTAGATCAGCAGGTTAGGAAAGCTGGCCAA	0.063	-0.177	-0.406	0.591	0.165	0.0538	-0.496	-0.206
CGAACTAGGTCATTGACAGGACAGTGAATAGTAA	2.71	4.63	4.21	2.33	2.61	2.98	0.802	0.793
CCTTACGGGTCACTGACAGTTTATAGCATTTGGA	3.2	5.31	4.77	2.11	5.48	2.74	0.505	1.42
TCTAATTGGTCACGGAGGTCACACACGACGGGTA	4.68	5.01	5.18	1.55	5.28	3.73	2.75	3.23
TCATATAGGTATTACAGGTGAAAGTCGGCATCTA	0.804	0.652	0.438	1.81	1.35	0.854	0.684	0.524
CGAACTAGGTCAAGGACAGTGACTCTCCGCACGC	3.26	3.85	4.74	1.45	2.69	3.31	2.26	0.341
CCGACTTGGGCATAAGGTTACCATAAGCCAGCCC	0.962	0.45	0.236	-0.0632	0.906	1.84	1.27	-0.535
CCTGTTAGGTCAATGGTCAGCTAAAGCAGCTCGC	3.5	4.07	4.93	2.35	2.63	3.16	2.18	0.926
CAAGACAGGTGAAAGGTAACTCAGTCTGGTACGC	0.906	1.58	0.784	-0.244	2.35	1.2	0.0377	-0.217
CGTCCAACGTCAAAGGTCAGTGAAGAGATGACGG	4.22	4.66	5.08	0.458	5.09	2.5	0.106	0.685
TAGCCTAGGTTAGATCGGGCCAGTATACGCTATA	-0.0792	-0.00796	0.127	-0.662	-0.141	2.61	-0.725	-0.374
GGAACGAGGGCGAGTTGATAGCAGAGTTTGATGG	-0.0873	-0.0842	0.176	1.73	0.0566	-0.305	-0.578	1.12
GCACACAGGTGAAACGCAGGTAACTCAGGGTGGC	0.327	1.15	0.263	-0.192	0.954	1.47	-0.486	-0.299
CCTACTTGGCCAAAAAGGTCATTGATGCCGATAA	4.05	4.68	4.19	1.55	5.15	3.18	1.06	3.04
CTACCAAGGTGAACAAGGTCGTTGAATACTATTC	2.13	1.97	1.95	1.24	1.98	3.25	1.83	2.1
AGTCAAAGTTCACTAGGTAACGTAGGATTCAGCT	3.85	4.87	5.63	4.05	3.74	1.98	0.256	3.59
CCTCGGAGGACAGAAGGTCAGACCTGTCCGCTTT	3.7	3.17	3.3	0.392	2.08	2.39	-0.0906	0.229
CAAACTAGGTCCAAGGTCAAAGTCGAGCCAACCA	3.79	3.98	3.24	2.47	4.04	3.64	2.62	3.42
TCATATAGGAAAACAGGTGAAAGTCCGTAAGTTA	0.455	0.219	0.0668	1.81	1.17	0.338	0.187	0.639
AATACAGGGTCACTATGCCAGAGTAGGTACGAAT	2.83	4.76	4.14	2.94	5.15	3.31	1.27	2.48
ATCTCTAGGTAAGACTCATTTCAGTGAAGAACGC	0.362	-0.0496	0.0938	0.594	-0.0279	0.358	0.931	0.563

Reference: the supplement of paper PMC6555819
